Measured values published in PubChem BioAssay (EPA / NIEHS).
Several values for one entry are separate records, joined by “and”; a condition that tells them apart may be missing. Equal entries are not always repeated. Inconclusive results are not listed. Some compounds were tested as several samples or in several runs, with calls that do not always agree. Activity calls are given as the source filed them. The calls were made as follows: active = hit-call score of the fitted dose curve at least 0.9, where 1 is the maximum; inconclusive = response in the unintended direction; inactive = score below 0.9.

Tests used:
[1] = TOX21_p53_BLA_p3_viability: Viability Assessment in the Tox21 HCT-116 p53 Agonism Beta-lactamase Assay, Phase 3 (AID 2283593);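 also: cells exposed to compound for 16 h before reading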
How it was run: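 Cellular ATP was quantified by CellTiter-Glo luminescence, read after 30 min at room temperature. Beforehand, HCT116 cells (4000/well) received compound 5 h post-seeding, 217-fold diluted from DMSO, then incubated 16 h at 37C.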

[2] = biological target: Cellular tumor antigen p53 (Homo sapiens) (UniProt P04637); experiment: TOX21_p53_BLA_p3_ratio: Tox21 HCT-116 p53 Agonism Beta-lactamase Assay, Ratio, Phase 3 (AID 2283596)
How it was run: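 Cells were seeded at 4000/well, rested 5 h at 37C, then dosed with DMSO compound solutions (217-fold dilution) for 16 h. CCF4-AM substrate was loaded for 2 h at room temperature, and the 460/530 nm emission ratio was fitted for gain of signal versus DMSO.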

[3] = TOX21_p53_BLA_p4_viability: Viability Assessment in the Tox21 HCT-116 p53 Agonism Beta-lactamase Assay, Phase 4 (AID 2283597);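 also: hits lower the luminescence signal meaning cytotoxicity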
How it was run: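 Cytotoxicity was inferred from loss of CellTiter-Glo luminescence. HCT116 cells had been dosed with compounds after 5 h plating, incubated 16 h at 37C and 5% CO2, and exposed to the CCF4-AM substrate for 2 h.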

[4] = biological target: Cellular tumor antigen p53 (Homo sapiens) (UniProt P04637); experiment: TOX21_p53_BLA_p5_ratio: Tox21 HCT-116 p53 Agonism Beta-lactamase Assay, Ratio, Phase 5 (AID 2283599)
How it was run: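 Beta-lactamase reporter ratio (blue 460 nm over green 530 nm, 405 nm excitation) after 2 h CCF4-AM loading, in HCT-116 cells exposed 16 h at 37 C to compounds pinned at 217-fold dilution. Increases relative to DMSO baseline scored.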

[5] = TOX21_p53_BLA_p5_viability: Viability Assessment in the Tox21 HCT-116 p53 Agonism Beta-lactamase Assay, Phase 5 (AID 2283600)
How it was run: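 Luciferase-coupled ATP quantitation of cells treated for 16 h (37C, 5% CO2) with test chemicals delivered in DMSO via a 217-fold dilution; 4000 cells/well; reagent incubated 30 min at room temperature before luminescence reading.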

[6] = biological target: Cellular tumor antigen p53 (Homo sapiens) (UniProt P04637); experiment: TOX21_p53_BLA_p4_ratio: Tox21 HCT-116 p53 Agonism Beta-lactamase Assay, Ratio, Phase 4 (AID 2283601)
How it was run: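 Signal is the blue/green (460nm/530nm) ratio of cleaved versus uncleaved CCF4-AM substrate, read after 2 h substrate loading. Cells were HCT116 carrying the p53-responsive beta-lactamase reporter, dosed 16 h at 37C, 5% CO2; CellTiter-Glo measured in parallel.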

[7] = Tanguay_ZF_120hpf_YSE_legacy: (Legacy) Oregon State University Tanguay Lab 120 Hour Post-fertilization zebrafish Assay for Yolk Sac Edema (AID 2283634)
How it was run: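 Tropical 5D wild-type embryos, dechorionated with pronase at 4 hpf, were exposed singly from 6 hpf to 120 hpf under static, sealed, dark conditions at 28C with 0.64% DMSO final. Yolk sac edema was scored present/absent by brightfield microscopy.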

[8] = Tanguay_ZF_120hpf_AXIS_legacy: (Legacy) Oregon State University Tanguay Lab 120 Hour Post-fertilization zebrafish Assay for Body Axis Malformation (AID 2283635)
How it was run: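 Tropical 5D wild-type zebrafish embryos, dechorionated with pronase at 4 hpf, were placed singly in wells at 6 hpf and exposed statically to test chemical (0.64% DMSO final) at 28C until 120 hpf, then scored by brightfield for body axis defects.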

[9] = Tanguay_ZF_120hpf_EYE_legacy: (Legacy) Oregon State University Tanguay Lab 120 Hour Post-fertilization zebrafish Assay for Eye Malformation (AID 2283636);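 also: binary presence or absence of eye malformation scored by brightfield in 120 hpf larvae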
How it was run: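 Binary brightfield scoring of eye defects at 120 hpf after static exposure from 6 hpf of single pronase-dechorionated wild-type embryos (28C, 0.64% DMSO). Non-mortality endpoints omitted where embryos died; fit vs DMSO.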

[10] = Tanguay_ZF_120hpf_SNOU_legacy: (Legacy) Oregon State University Tanguay Lab 120 Hour Post-fertilization zebrafish Assay for Snout Malformation (AID 2283637)
How it was run: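 Binary snout-malformation call at 120 hpf in wild-type 5D embryos, chorion removed by pronase, under static exposure from 6 hpf at 28C (0.64% DMSO). Embryos dying by 24 or 120 hpf excluded.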

[11] = Tanguay_ZF_120hpf_JAW_legacy: (Legacy) Oregon State University Tanguay Lab 120 Hour Post-fertilization zebrafish Assay for Jaw Malformation (AID 2283638)
How it was run: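 Tropical 5D wild-type embryos, dechorionated with pronase at 4 hpf, were placed singly per well at 6 hpf and statically exposed at 28C until 120 hpf (0.64% DMSO final). Jaw malformation scored as present/absent by brightfield microscopy at 120 hpf, analyzed relative to DMSO.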

[12] = Tanguay_ZF_120hpf_OTIC_legacy: (Legacy) Oregon State University Tanguay Lab 120 Hour Post-fertilization zebrafish Assay for Otic Vesicle Malformation (AID 2283639)
How it was run: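 Binary scoring of otic vesicle defects at 120 hpf in zebrafish (Tropical 5D) held under static exposure at 28C, sealed and shaded, with final DMSO 0.64%. Embryos dying by 24 or 120 hpf excluded; fitted positively against DMSO.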

[13] = Tanguay_ZF_120hpf_PE_legacy: (Legacy) Oregon State University Tanguay Lab 120 Hour Post-fertilization zebrafish Assay for Pericardial Edema (AID 2283640)
How it was run: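 Tropical 5D wild-type zebrafish embryos were exposed statically to 120 hpf at 28C, sealed and foil-covered, in 0.64% DMSO final. Pericardial edema was scored present/absent by brightfield microscopy; dead embryos were not scored.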

[14] = Tanguay_ZF_120hpf_PFIN_legacy: (Legacy) Oregon State University Tanguay Lab 120 Hour Post-fertilization zebrafish Assay for Pectoral Fin Malformation (AID 2283648);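 also: each larva judged yes or no for fin defect by brightfield with dead larvae skipped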
How it was run: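 Pectoral fin malformation was recorded as a binary endpoint at 120 hpf in wild-type Tropical 5D larvae, which had been dechorionated and exposed statically from 6 hpf at 28C in 0.64% DMSO. Dead embryos were excluded.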

[15] = Tanguay_ZF_120hpf_PIG_legacy: (Legacy) Oregon State University Tanguay Lab 120 Hour Post-fertilization zebrafish Assay for Pigmentation Malformation (AID 2283650)
How it was run: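 Pigment malformation recorded as a binary call at 120 hpf in zebrafish (Tropical 5D) exposed singly from 6 hpf after pronase dechorionation. Static, sealed, 28C exposure, 0.64% DMSO; mortality excludes scoring; positive-direction fit against DMSO.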

[16] = Tanguay_ZF_120hpf_CIRC_legacy: (Legacy) Oregon State University Tanguay Lab 120 Hour Post-fertilization zebrafish Assay for Circulatory Malformation (AID 2283651)
How it was run: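 Binary circulatory malformation call at 120 hpf by brightfield imaging of zebrafish larvae; chorion removed at 4 hpf, static exposure from 6 hpf in sealed dark plates at 28C, final DMSO 0.64%; non-mortality endpoints skipped if embryo died.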

[17] = Tanguay_ZF_120hpf_SWIM_legacy: (Legacy) Oregon State University Tanguay Lab 120 Hour Post-fertilization zebrafish Assay for Swim Bladder Malformation (AID 2283654);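 also: swim bladder malformation in each larva scored yes or no under brightfield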
How it was run: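 Scoring is binary for swim bladder defects at 120 hpf, by brightfield inspection of zebrafish larvae. Embryos were exposed singly from 6 hpf after pronase dechorionation, at 28C with 0.64% DMSO; mortality excluded scoring.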

[18] = Tanguay_ZF_120hpf_TRUN_legacy: (Legacy) Oregon State University Tanguay Lab 120 Hour Post-fertilization zebrafish Assay for Truncated Body (AID 2283655)
How it was run: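 Tropical 5D wild-type embryos, dechorionated with pronase at 4 hpf, were placed singly in wells at 6 hpf and statically exposed at 28C until 120 hpf, final DMSO 0.64%. Truncated body was scored present/absent by brightfield microscopy.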

Cellular tumor antigen p53 (Homo sapiens), sequence (P04637 whole entry, looked up): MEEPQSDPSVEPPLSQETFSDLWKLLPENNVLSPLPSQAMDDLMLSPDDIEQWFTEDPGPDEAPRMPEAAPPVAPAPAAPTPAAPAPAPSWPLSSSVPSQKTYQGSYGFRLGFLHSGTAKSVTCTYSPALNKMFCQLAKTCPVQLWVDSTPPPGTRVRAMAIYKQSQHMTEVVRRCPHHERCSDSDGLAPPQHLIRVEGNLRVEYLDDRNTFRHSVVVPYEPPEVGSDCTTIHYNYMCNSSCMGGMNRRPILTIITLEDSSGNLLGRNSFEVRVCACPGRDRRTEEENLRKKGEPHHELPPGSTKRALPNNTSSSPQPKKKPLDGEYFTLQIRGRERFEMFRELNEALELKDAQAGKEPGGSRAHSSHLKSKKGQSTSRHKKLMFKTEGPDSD

With O=S(=O)(O)c1ccc2cc(O)ccc2c1 the outcome [1] was “inactive”, the outcome [2] was “inactive” and the outcome [3] was “inactive”. For the same compound, the outcome [4] was “inactive”, the outcome [5] was “inactive” and the outcome [6] was “inactive”.

For CCOCCOCC, the outcome [1] was “inactive”, the outcome [2] was “inactive” and the outcome [3] was “inactive”. The outcome [4] was “inactive” and the outcome [5] was “inactive”.

In the case of CCCCCC(C)OC(=O)COc1ccc(Cl)c2cccnc12 (centres undefined), the outcome [1] is reported as “inactive”, the outcome [2] is reported as “inactive” and the outcome [3] is reported as “inactive”. The outcome [4] was “inactive” and the outcome [5] was “inactive”.

For CC1=NN(c2ccccc2)C(=O)C1, the outcome [1] was “inactive”, the outcome [2] was “inactive” and the outcome [3] was “inactive”. The outcome [4] was “inactive”, the outcome [5] was “inactive” and the outcome [6] was “inactive”.

In the case of CCCCCCCCCCCCOC(=O)c1cc(O)c(O)c(O)c1, the AC50 [1] is reported as 49.2 µM (active) and 77.1 µM (active), the AC50 [2] is reported as 57.6 µM (active) and 81.5 µM (active) and the AC50 [3] is reported as 46.1 µM (active) and 30.9 µM (active). The AC50 [4] was 48.3 µM (active) and 77 µM (active), the AC50 [5] was 41.2 µM (active) and 78.9 µM (active) and the AC50 [6] was 53 µM (active) and 36.9 µM (active).

For O=C1OC2(c3ccccc31)c1cc(I)c(O)c(I)c1Oc1c2cc(I)c(O)c1I, the outcome [1] was “inactive”, the AC50 [2] was 87.3 µM (active) and the outcome [2] was “inactive”. For the same compound, the AC50 [3] was 58.1 µM (active), the outcome [3] was “inactive” and the AC50 [4] was 83 µM (active). For the same compound, the outcome [4] was “inactive”, the outcome [5] was “inactive” and the AC50 [6] was 73.9 µM (active). For the same compound, the outcome [6] was “inactive”.

With COc1cc([N+](=O)[O-])ccc1N the outcome [1] was “inactive”.

With Nc1ccc(O)c(C(=O)O)c1 the outcome [1] was “inactive”, the outcome [2] was “inactive” and the outcome [3] was “inactive”. For the same compound, the AC50 [4] was 71.9 µM (active), the outcome [4] was “inactive” and the outcome [5] was “inactive”.

In the case of O=C(NO)c1ccccc1, the outcome [1] is reported as “inactive”, the outcome [2] is reported as “inactive” and the outcome [3] is reported as “inactive”. The outcome [4] was “inactive”, the outcome [5] was “inactive” and the outcome [6] was “inactive”.

For CCC(=O)C=Cc1ccc(OC)cc1, the outcome [1] was “inactive”, the outcome [2] was “inactive” and the outcome [3] was “inactive”. For the same compound, the outcome [4] was “inactive”, the outcome [5] was “inactive” and the outcome [6] was “inactive”.

For CC=O, the AC50 [1] was 86.1 µM (active), the AC50 [2] was 2.37 µM (active) and the AC50 [3] was 47.9 µM (active). For the same compound, the AC50 [4] was 30.3 µM (active), the AC50 [5] was 74.4 µM (active) and the AC50 [6] was 62.6 µM (active).

In the case of O=C(c1ccccc1)c1ccccc1, the outcome [1] is reported as “inactive”, the outcome [2] is reported as “inactive” and the outcome [3] is reported as “inactive”. For the same compound, the outcome [4] was “inactive”, the outcome [5] was “inactive” and the outcome [6] was “inactive”. For the same compound, the outcome [7] was “inactive”, the outcome [8] was “inactive” and the outcome [9] was “inactive”. The outcome [10] was “inactive”, the outcome [11] was “inactive” and the outcome [12] was “inactive”. The outcome [13] was “inactive”, the outcome [14] was “inactive” and the outcome [15] was “inactive”. For the same compound, the outcome [16] was “inactive”, the outcome [17] was “inactive” and the outcome [18] was “inactive”.

With CCOC(=O)CN[C@@H](C(=O)N1CC[C@H]1C(=O)NCc1ccc(/C(N)=N/O)cc1)C1CCCCC1 the outcome [1] was “inactive”, the outcome [2] was “inactive” and the outcome [3] was “inactive”. The outcome [5] was “inactive” and the outcome [6] was “inactive”.

In the case of c1cnc2c(c1)ccc1cccnc12, the outcome [1] is reported as “inactive”, the outcome [2] is reported as “inactive” and the AC50 [3] is reported as 41.8 µM (active). The outcome [4] was “inactive”, the outcome [5] was “inactive” and the outcome [6] was “inactive”.

For CC(O)COc1ccccc1 (centres undefined), the outcome [1] was “inactive”, the outcome [2] was “inactive” and the outcome [4] was “inactive”. The outcome [5] was “inactive” and the outcome [6] was “inactive”.

With CC(C)C=O the outcome [1] was “inactive”, the outcome [3] was “inactive” and the outcome [4] was “inactive”. The outcome [5] was “inactive” and the outcome [6] was “inactive”.

In the case of O=C(Nc1ccc(Cl)c(Cl)c1)c1cc(Cl)cc(Cl)c1O, the AC50 [1] is reported as 0.989 µM (active), the AC50 [2] is reported as 0.434 µM (active) and the AC50 [3] is reported as 0.671 µM (active). The AC50 [4] was 1.45 µM (active), the outcome [5] was “inactive” and the AC50 [6] was 2.77 µM (active).

In the case of CCOC(C)=O, the outcome [1] is reported as “inactive”, the outcome [2] is reported as “inactive” and the outcome [3] is reported as “inactive”. For the same compound, the outcome [4] was “inactive”, the outcome [5] was “inactive” and the outcome [6] was “inactive”.

In the case of COC(=O)CC(C(C)=O)C(=O)OC (centres undefined), the outcome [1] is reported as “inactive”, the outcome [2] is reported as “inactive” and the outcome [4] is reported as “inactive”. The outcome [5] was “inactive” and the outcome [6] was “inactive”.

For NS(=O)(=O)O, the outcome [1] was “inactive”, the outcome [2] was “inactive” and the outcome [4] was “inactive”. The outcome [5] was “inactive” and the outcome [6] was “inactive”.

With O=C1OC(=O)c2cc(-c3ccc4c(c3)C(=O)OC4=O)ccc21 the outcome [1] was “inactive”, the outcome [2] was “inactive” and the outcome [3] was “inactive”. The outcome [4] was “inactive”, the outcome [5] was “inactive” and the outcome [6] was “inactive”.

With CNNCc1ccc(C(=O)NC(C)C)cc1 the outcome [1] was “inactive”, the outcome [2] was “inactive” and the outcome [3] was “inactive”. The outcome [4] was “inactive”, the outcome [5] was “inactive” and the outcome [6] was “inactive”.

With CCN(CC)CC the outcome [1] was “inactive”, the outcome [4] was “inactive” and the outcome [5] was “inactive”. The outcome [6] was “inactive”.

With CC(C)(C)c1ccc(CCC=O)cc1 the outcome [1] was “inactive”, the outcome [2] was “inactive” and the outcome [4] was “inactive”. The outcome [6] was “inactive”.
